Screens: PubChem BioAssay, several laboratories
tim23-1 inh: inhibits growth of tim23-1 mutant yeast | S. cerevisiae tim23-1 growth, BacTiter-Glo luminescence, 24 h | inhibition, % at 20 µM | 1.3% of 330,000 active | AID 463212;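 active = growth inhibition of the mutant yeast at or above 50%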;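 note: temperature-sensitive mutant grown at 25 °C; plate controls were DMSO-treated mutant yeast for no effect and medium wells lacking yeast for full effect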
B2AR ag: activates human beta-2 adrenergic receptor causing internalization | P07550 | Am2.2-beta2AR cells, FAP receptor internalization, flow cytometry | response, % (concentration not given with the values) | 0.43% of 340,000 active | AID 504454;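 active = response above a set limit, near 3 SD of response in nonfluorescent compounds, cut at about 42% in these data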
Target sequence (P07550 whole entry, looked up): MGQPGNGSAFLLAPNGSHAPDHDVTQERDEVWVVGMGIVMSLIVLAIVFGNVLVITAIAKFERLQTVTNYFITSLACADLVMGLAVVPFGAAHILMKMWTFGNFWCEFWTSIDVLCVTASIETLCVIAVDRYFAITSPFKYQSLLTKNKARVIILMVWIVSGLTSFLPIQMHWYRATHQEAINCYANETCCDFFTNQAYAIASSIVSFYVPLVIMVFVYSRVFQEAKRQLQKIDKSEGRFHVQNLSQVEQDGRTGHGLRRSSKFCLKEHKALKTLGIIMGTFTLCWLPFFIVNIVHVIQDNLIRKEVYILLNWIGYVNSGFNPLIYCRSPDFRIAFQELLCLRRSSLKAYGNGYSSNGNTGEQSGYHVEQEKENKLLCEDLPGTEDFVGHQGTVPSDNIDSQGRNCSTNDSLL
TIM10 inh: inhibits growth of TIM10 yeast strain; inhibition, % at 10 µM; 1.4% of 330,000 active; S. cerevisiae TIM10 strain growth, BacTiter-Glo luminescence, 24 h;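 active = inhibition of 40% or more at the single tested concentration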;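 note: wild-type TIM10 isogenic control strain grown at permissive 25 °C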
PfHsp90 yeast 2: growth inhibition of yeast expressing Plasmodium Hsp90; S. cerevisiae expressing PfHsp90, BacTiter-Glo ATP, 48 h; yeast lacking PDR1 and PDR3 efflux regulators; inhibition, % at 9.4 µM; 0.32% of 310,000 active;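 active = every replicate shows inhibition above about 80%, whatever the replicate mean, limit read from the data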;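 note: 0% = DMSO neutral controls and 100% = 20 µM radicicol positive controls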
tim10-1 inh: tim10-1 yeast growth inhibition; inhibition, % at 20 µM; S. cerevisiae tim10-1 ts strain growth, BacTiter-Glo, 24 h; 2.2% of 330,000 active; AID 463190;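 active = inhibition of at least 40%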;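 note: mutant grown at 25 °C; 0% = DMSO wells with yeast and 100% = wells holding no yeast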
tim10-1 conf: tim10-1 yeast growth inhibition, confirmed. 56% of 7,400 active. inhibition, % at 20 µM. shares compounds with tim10-1 inh. S. cerevisiae tim10-1 ts strain growth, BacTiter-Glo, 24 h;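 active = inhibition of yeast growth at or above a set limit in either of two repeat tests at 20 µM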;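 note: tim10-1 mutant grown at permissive 25 °C to find synthetic lethal compounds; 0% = DMSO yeast wells and 100% = medium wells without yeast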
* hit, by the source's call; · = no result shown. Rows were chosen to be rich in hits. Some 3.8% of all compounds tested hit in one or more screens of this group.

SMILES	tim23-1 inh	B2AR ag	TIM10 inh	PfHsp90 yeast 2	tim10-1 inh	tim10-1 conf
COc1ccc(CC(=O)N2CC(C)CC(C)C2)cc1 (stereo unspecified)	25	-6	21	-65	28	·
COc1ccc(-c2nc(-c3ccccn3)no2)cc1	46	-22	36	86*	49*	56*
O=C(CCN1C(=O)/C(=C/c2ccccc2)SC1=S)N1CCCCCC1	50	0	33	-5	44*	36*
CCOC(=O)c1c(C)oc2c1c(C(c1cccnc1)N1CCOCC1)c(O)c1ccccc12 (stereo unspecified)	35	14	25	91*	18	·
COc1cccc(/C=C2\N=C(C3CCCCC3)OC2=O)c1OC	31	-7	35	·	47*	33*
COc1ccc(NC(=S)NNC(=O)c2ccco2)c(OC)c1	-14	-5	-4	17	-13	·
O=C(N/N=C/c1cccnc1)c1cc(-c2ccc(Cl)cc2)nc2ccccc12	37	-14	16	17	18	·
CCN(Cc1ccccc1)c1ccccc1	·	11	·	·	·	·
C#CCOCCOCCOCCNc1nc(N2CCN(C(=O)CCCCCCCCCCNC(=O)[C@H](CCCCN)n3cc(CCO)nn3)CC2)nc(N2CCN(C(=O)CCCCCCCCCCNC(=O)[C@H](CCCN=C(N)N)n3cc(C[C@@H](C)CC)nn3)CC2)n1	50	19	6	25	42*	28
O=c1ccc2ccc(OCc3nnc(-c4ccccc4Br)o3)cc2o1	10	-18	6	·	12	·
COc1cc(OC)cc(C(=O)O/N=C(\N)c2ccncc2)c1	-1	6	-13	25	2	·
CCc1ccc(NC(=O)N(Cc2ccco2)C(C)c2cccs2)cc1 (stereo unspecified)	30	10	21	6	42*	33*
CCN(c1ccccc1)S(=O)(=O)c1ccc(Cl)c(C(=O)NC2CCN(Cc3ccccc3)CC2)c1	·	-2	·	-14	·	·
COc1ccc(-c2cc(C(=O)OCc3ccccn3)c3ccccc3n2)cc1	31	-2	22	-7	42*	14
CCOC(=O)C1=CN(Cc2cccc(F)c2)S(=O)(=O)N(CC)C1c1ccc(F)c(Cl)c1 (stereo unspecified)	41	10	-1	0	19	·
O=C(CN1C(=O)NC2(CCCC2)C1=O)N1CCN(S(=O)(=O)c2cc(Cl)ccc2Cl)CC1	5	-4	-5	·	-7	·
O=C(O)c1ccc(C=C(c2nc3ccccc3s2)c2nc3ccccc3s2)cc1	34	11	23	-12	59*	45*
CC(OC(=O)COc1ccc(Nc2ccccc2)cc1)C(=O)N(C)c1ccccc1 (stereo unspecified)	31	-1	13	1	42*	30*
Cc1cccc(-c2cc(C(=O)Nc3cccnc3)c3ccccc3n2)c1	43	3	24	0	40*	19
CCn1c(O)c(N=NC(=O)c2ccc(CSc3nncn3C)cc2)c2ccccc21	6	53*	-6	-6	2	·
CC(C)(C)NC(=S)N/N=C/c1c(Cl)cccc1Cl	32	3	37	0	40*	21
CC1CSC(N(C(=O)c2ccc(S(C)(=O)=O)cc2)c2ccc(Cl)cc2)=N1 (stereo unspecified)	36	-3	24	-5	32	·
O=[N+]([O-])c1cc(/C=N/O)ccc1Oc1cccc(Cl)c1	41	-1	26	-1	61*	55*
CCc1cc(=O)oc2cc(OC3CCCCC3=O)ccc12 (stereo unspecified)	35	-4	5	-30	43*	13
O=S(=O)(N/N=C1/CCCc2ccccc21)c1ccc(Br)cc1	28	16	36	-43	42*	24
SMILES	tim23-1 inh	B2AR ag	TIM10 inh	PfHsp90 yeast 2	tim10-1 inh	tim10-1 conf
CC1(C)SC(=S)N(NC(=O)Nc2ccccc2)C1N(O)C(=O)Nc1cccc2ccccc12 (stereo unspecified)	31	9	14	-6	42*	24
O=C(c1cn(-c2ccccc2)nc1-c1cccnc1)N1CCN(S(=O)(=O)c2ccc(Cl)cc2)CC1	·	-10	·	·	·	·
COc1ccc(-n2cnc3cc(NCc4ccccn4)ccc32)cc1	12	1	23	18	-16	·
CCN(CC)C(=O)Oc1ccc2c(=O)c(-c3ccccc3)coc2c1	21	3	25	11	54*	41*
CC(C)(C)n1nnnc1C(c1cccs1)N1CCCc2ccccc21 (stereo unspecified)	48	2	27	-21	43*	38*
Cc1c(N)cc2c(c1N)C(C)(C)CC2(C)C	·	-1	·	11	·	·
O=C(COC(=O)Cc1ccsc1)Nc1cccc(F)c1	11	-1	-2	-16	4	·
CC(C)c1ccccc1NC(=O)COC(=O)CCN1C(=O)/C(=C\C=C\c2ccccc2)SC1=S	2	2	22	-5	19	·
O=C(Cc1ccc(S(=O)(=O)N2CCCCC2)s1)Nc1ccc(F)c(F)c1	33	-13	25	-14	47*	28
COCCN(Cc1ccccc1)C(=S)Nc1ccc(OC(F)F)cc1	30	2	23	12	43*	26
COc1ccc2nc(N3C(=O)CNC3=S)sc2c1	47	2	13	12	2	·
COc1ccccc1C(=O)NC(=O)COC(=O)c1nc(Cl)ccc1Cl	13	-13	5	·	-6	·
NC(=O)c1nsc(C(=O)N(CC(=O)NCc2ccccc2)c2ccc(F)cc2)c1N	17	-5	1	-4	0	·
COc1ccc(-n2nnnc2-c2cccc(OC)c2)cc1	1	19	-7	-4	44*	13
CCOc1ccc(N2CC(C(=O)N3CCCc4ccccc43)CC2=O)cc1 (stereo unspecified)	35	-7	14	-1	41*	20
CN(Cc1cccs1)C(=O)c1ccc(S(=O)(=O)N2CCCCC2)cc1	21	-8	10	0	14	·
Cc1ccc(N2C(=O)CC(N(O)C3CC(=O)N(c4ccc(C)cc4)C3=O)C2=O)cc1 (stereo unspecified)	12	0	4	-6	12	·
O=C(CNc1cccc2ccccc12)N/N=C/C(Br)=C/c1ccccc1	48	2	36	2	41*	31*
Cc1cccc(-n2c(C)cc(C(=S)N3CCOCC3)c2C)c1C	34	0	15	7	44*	24
c1ccc2c(c1)Nc1cc3ccccc3cc1O2	·	5	·	-13	·	·
CCC1=NN2C(=N)/C(=C\c3cccn3-c3cccc(Cl)c3)C(=O)N=C2S1	37	-10	35	7	46*	37*
